Source: PubChem BioAssay
Rows were chosen to be rich in hits. Some 10% of all compounds tested hit in one or more screens of this group.
ALDH1A1 inh: qHTS Assay for Inhibitors of Aldehyde Dehydrogenase 1 (ALDH1A1) | Purified ALDH1A1, NADH fluorescence, propionaldehyde substrate | Aldehyde dehydrogenase 1A1 (Homo sapiens), P00352 | Potency, µM (titrated, usually from 75.3 µM), for the others: top-dose activity, negative = inhibition, actives largely listed as inhibitors | AID 1030, 2008 | hit rate 7.3% among 220,000;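 also: potency is read from the fitted curve at half-maximal effect; plate controls were no enzyme wells and a reference inhibitor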
PNC inhibitor: High Content Assay for Compounds that inhibit the Assembly of the Perinucleolar Compartment; PC3M PTB-GFP, PNC prevalence imaging, 16 h; hits give low values; activity change (PNC), negative = inhibition, % at 10 µM; hit rate 3.1% among 140,000; AID 2417, 2010;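 active = readout at or below -70, meaning at least 70% loss of cells showing the perinucleolar compartment, a nuclear body marking cancer cells; inconclusive = readout between -30 and a set limit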;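 also: plate controls were DMSO wells for no effect and camptothecin positive control wells for full effect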
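PC3M cells stably expressing PTB-GFP, 750–1000 cells/well, treated 16 h at 37 °C with compound (23 nl of library stock), in duplicate. After paraformaldehyde fixation and Hoechst stain, imaged at 20x; PNC prevalence scored by image analysis.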
HPGD inh: qHTS Assay for Inhibitors of HPGD (15-Hydroxyprostaglandin Dehydrogenase); purified HPGD, NADH fluorescence kinetic, PGE2 substrate; Potency, µM, for the others: at the top dose activity change, negative = inhibition, actives largely listed as inhibitors; hit rate 4.3% among 150,000; 15-hydroxyprostaglandin dehydrogenase [NAD(+)] (Homo sapiens), P15428; also: potency is read from the fitted curve at half-maximal effect
Target sequence (P15428 whole entry, looked up): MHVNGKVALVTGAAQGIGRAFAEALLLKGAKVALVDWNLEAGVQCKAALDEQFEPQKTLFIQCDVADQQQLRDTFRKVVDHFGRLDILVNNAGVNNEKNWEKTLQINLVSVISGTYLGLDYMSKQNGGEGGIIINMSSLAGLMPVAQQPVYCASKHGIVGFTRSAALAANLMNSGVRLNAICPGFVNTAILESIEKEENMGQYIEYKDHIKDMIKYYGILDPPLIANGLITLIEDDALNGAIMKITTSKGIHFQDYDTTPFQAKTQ
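NADH formation kinetics: reaction with 30 uM PGE2 and 1 mM NAD+ (final), 20 nM enzyme, Tris-HCl pH 8 with Tween 20, after 15 min compound preincubation at room temperature. Fluorescence change, last versus first of five reads.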
ALOX12 inhib: qHTS Assay for Inhibitors of 12-hLO (12-human lipoxygenase). Polyunsaturated fatty acid lipoxygenase ALOX12 (Homo sapiens), P18054. purified 12-hLO, xylenol orange hydroperoxide absorbance. Potency, µM (doses to about 57.1 µM), inactives show top-dose activity change, negative = inhibition, hits mostly inhibitors. hit rate 0.12% among 150,000. AID 1452, 2008; active = well fitted inhibition curve with a large enough effect; inconclusive = small, poorly fitted or top-dose-only effect; also: potency is read from the fitted curve at half-maximal effect; nearly all actives have a fitted effect of over 55% in size
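Hydroperoxide output read as Fe(III)-xylenol orange absorbance, 573-to-405 nm ratio, after 30 min reaction with 40 uM arachidonic acid. Enzyme: 150 nM purified human 12hLO, 15 min compound preincubation; 25 mM Hepes pH 7.0, room temperature.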
Lamin A splicing: qHTS Assay for Modulators of Lamin A Splicing; HeLa LMNA splicing GFP/RFP minigene ratio, 48 h; hit rate 0.01% among 200,000; Potency, µM (top dose mostly 46.1 µM), inactives show top-dose ratio change, negative = inhibition, most hits filed as inhibitors; AID 1487, 2009; active = well fitted inhibition curve with a large enough effect in the signal ratio, with a control signal flat, not every such curve was filed as active; inconclusive = small, poorly fitted or top-dose-only effect, or effect the other way, or a change in a side signal; the % refers to the signal ratio; also: potency is read from the fitted curve at half-maximal effect
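S3 HeLa stable clones carrying a lamin A-EGFP splicing minigene plus DsRed2 were seeded at 600 cells/well in Opti-MEM with 2% FBS, pin-dosed and incubated 48 h at 37°C. Acumen cytometry (488 nm) gave the GFP/RFP total-intensity ratio.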
* = called active by the depositor; ? = inconclusive; / = not tested or not shown; [ ] = another dose, or the depositor's remark. Unless noted, calls follow the shape of the dose curve; as a rule, active = well fitted inhibition curve with a large enough effect (not every such curve was filed as active); inconclusive = small, poorly fitted or top-dose-only effect, or another doubt; inactive = no such curve, though single readings can be large or run the other way. Unless noted, % is scaled to controls: 0 for no effect and ±100 for the full control effect.

SMILES	ALDH1A1 inh	PNC inhibitor	HPGD inh	ALOX12 inhib	Lamin A splicing
Cc1ccc(CSCc2ccc(C(=O)NCCc3ccc(Cl)cc3)o2)cc1	/	/	/	/	-28%[46 µM]
CCN1CCCC1Cn1c(-c2ccccc2)nc2c(N(CCOC)CCOC)nc(C)nc21 (configuration not stated)	?	/	-25%	0%	/
Cc1ccc(NC(=O)c2c([N+](=O)[O-])c(C(C)(C)C)nn2C)c(C)c1	-5%	?	-3%	0%	?
CC(=O)C(C(C)=O)C1(O)C(=O)c2ccccc2C1=O	1.6µM*	25	7%	?	3%
CCN(C(=O)Nc1ccccc1)c1ccccc1	6%	31	-14%	-2%	-1%
O=C(NCc1cccs1)c1ccccc1C(=O)NCc1cccs1	4%	31	-4%	1%	9%
Cc1ccc(NCCC(=O)c2ccc(Cl)cc2)cc1C	2.8µM*	-13	-10%	-1%	-1%
Cc1ccc(Cl)cc1NC(=O)N1CCC(CN2CCc3ccccc3C2)CC1	/	/	/	/	3%[46 µM]
CCOc1cc(/C=N/n2cnnc2)ccc1OS(=O)(=O)c1ccccc1	13µM*	/	/	/	4%[46 µM]
CCc1c(C)sc(NC(=O)c2cccs2)c1C(=O)OC(C)C	?	19	?	-7%	?
CCN(CC)S(=O)(=O)c1ccc2c(c1)[nH]c(=S)n2CC	18µM*	/	/	/	?
C[Si](C)(C/C=C/CC[C@H](O)C1=CCCCC1=O)c1ccccc1	3%	/	-10%	0%	/
COc1ccc(/C=N/NC(=O)c2cccc(NC(=O)c3ccccc3Cl)c2)cc1OC	4µM*	/	/	/	/
COCCn1c(SCCCc2ccccc2)nc2c1c(=O)[nH]c(=O)n2C	20µM*	34	/	-2%	-9%
CC(=O)C1CCC2C3CC=C4CC(O)CC[C@@]4(C)C3CC[C@]12C (some centres not stated)	7%	/	1%	-6%	/
COc1cccc(C2SCC(=O)N2c2ccc(C)cc2)c1OC (configuration not stated)	14µM*	?	-6%	2%	8%
Cc1ccc(-c2nc(CCNC(=O)C(=O)Nc3ccc(C)c(C)c3)cs2)cc1	/	/	/	/	-2%[46 µM]
Cc1cc(SCC(=O)NN=C2CCN(C(C)C)CC2)c(C)cc1Br	?	-29	25µM*	-2%	15%
O=C(NCc1cccs1)c1cc(-c2cccc(Cl)c2)on1	-4%	-124*	-16%	-5%	9%
Cc1ccc(-n2c(SCC(=O)NCc3ccco3)nc3nc4c(cc3c2=O)COC(C)(C)C4)cc1	0.79µM*	10	/	-10%	16%
Cc1cccc(N2CCN(Cc3ccoc3)CC2)c1C	25µM*	3	14µM*	-3%	-1%
Cc1cc2c(cc1S(=O)(=O)Nc1ccc(C(C)C)cc1)OCCN2C	/	/	/	/	-2%[46 µM]
O=C(NC(=S)NCCSc1ccccc1)c1cccnc1	14µM*	-95*	-14%	-3%	5%
Cc1cc(N(CCO)CCO)nc(-n2nc(C)cc2C)n1	11µM*	-18	-11%	1%	?
CCOc1ccc2nc3c(cc2c1)CN(CCOC)C(=NCCOC)S3	4%	23	-3%	0%	11%
SMILES	ALDH1A1 inh	PNC inhibitor	HPGD inh	ALOX12 inhib	Lamin A splicing
Cc1[nH]n(-c2ccc(Br)cc2)c(=O)c1C=Nc1ccc(S(=O)(=O)Nc2nccs2)cc1	-11%	-27	14µM*	15%	-9%
O=C(OCC1OC2C(Oc3nc(=O)ccn32)C1O)c1ccccc1 (configuration not stated)	?	?	-14%	-3%	-4%
O=C(CSc1nc2c(sc3ccccc32)c(=O)n1Cc1ccco1)NCC1CCCO1 (configuration not stated)	18µM*	-89*	5%	2%	3%
O=C(c1ccccc1)N1CCCCC(Sc2nnnn2-c2ccccc2)C1=O (configuration not stated)	3.5µM*	-12	-11%	5%	-1%
COc1ccc(C(=O)NN2C(=O)C3C4C=CC(O4)C3C2=O)cc1 (configuration not stated)	7.9µM*	0	4%	-4%	0%
CCOc1ccc(CC(=O)NCCc2csc(-c3ccc(Cl)cc3)n2)cc1	/	/	/	/	10%[46 µM]
COc1ccc(NS(=O)(=O)c2cc(Cl)ccc2Cl)cc1S(=O)(=O)N1CCCCC1	-6%	/	/	/	?
COc1ccc(CC(=O)NCC(c2ccc(N(C)C)cc2)N2CCOCC2)cc1OC (configuration not stated)	/	/	/	/	-14%[46 µM]
CCCc1cc(C(=O)Nc2cccnc2)no1	-19%	-106*	-17%	-5%	2%
O=C(CSc1nc(-c2ccccc2)cs1)NCc1ccco1	25µM*	?	28µM*	1%	-10%
O=C(/C=C/N1CCOCC1)c1cc2ccccc2o1	18µM*	35	-14%	-2%	-6%
COCCOC(=O)C1=C(C)OC(N)=C(C#N)C1c1ccco1 (configuration not stated)	?	-100*	-17%	15%	-9%
C/C(=N\NC(=S)NCc1ccccc1)c1ccc2ccccc2c1	3%	-99*	-5%	?	?
CCN(CC)S(=O)(=O)c1ccc2c(c1)nc(SCn1nnc3ccccc3c1=O)n2CC	10µM*	29	-16%	-1%	-1%
CCn1c(C)nc2cc(C(=O)n3cc(C(=O)c4ccccc4O)cn3)ccc21	4%	?	/	-13%	5%
O=C(NNC(=S)NCc1ccc(Cl)cc1)c1ccc(Br)o1	-1%	/	/	/	/
O=C(NC(=S)Nc1ccccc1N1CCOCC1)c1cccs1	40µM*	12	-14%	?	-3%
CCCCCc1cc(O)c2c(C)cc(=O)oc2c1	1.8µM*	3	-20%	-2%	-22%
c1ccc(-c2nn3c(Cn4cnc5ccccc54)nnc3s2)cc1	2.2µM*	-3	4.5µM*	0%	-4%
O=c1cc(-c2ccccc2Cl)oc2c([N+](=O)[O-])c(O)cc(O)c12	-11%	?	28µM*	-4%[0.00818 µM]	?
NS(=O)(=O)c1cccc(NC(=O)c2cccnc2Oc2ccccc2)c1	-11%	/	/	/	/
O=[N+]([O-])c1ccc(Cl)c(/C=N/n2c(-c3cccnc3)n[nH]c2=S)c1	7.9µM*	3	8.9µM*	-1%	-16%
